Inconclusive results are not listed. Calls of active or inactive are those of the source. The call rests on the fitted dose curve; in most records, active means well fitted cell-killing curve with a large enough effect in the repeat runs; inconclusive means weak or mixed curves, or effect the other way; inactive means flat fitted curve, though single readings scatter.
Experiment: Human pregnane X receptor (PXR) small molecule agonists, qHTS cell viability counter screen (AID 1346977); further: nearly all actives have a fitted effect of over 50% in size
Settings: PXR-Luc HepG2 viability, CellTiter-Fluor, 24 h; series mostly up to 92.4 µM; activity change, negative = cytotoxicity: at the top concentration
Excerpt: U.S. Tox21 Program National Center for Advancing Translational Sciences [NCATS] NIH Chemical Genomics Center [NCGC] U.S. Environmental Protection Agency [EPA] National Institutes of Environmental Health Sciences [NIEHS] National Toxicology Program [NTP] U.S. Food and Drug Administration [FDA] Tox21 Assay Overview: The human pregnane X receptor (hPXR) regulates the expression of several drug metabolizing enzymes and induction of these proteins is a major mechanism for developing drug resistance in cancer. One such key enzyme catalyzing the drug metabolism is cytochrome P450 3A4 (CYP3A4). Changes in CYP3A4 expression affect drug metabolism, thereby reducing the therapeutic efficacy and altering toxicological response to a drug and which finally causes adverse drug interaction. To screen Tox21 libraries for compounds that activate hPXR-mediated CYP3A4 gene expression, PXR-Luc HepG2 cells were used. Also cytotoxicity of the compounds was tested in parallel by measuring the cell viability using CellTiter-Fluor assay system in the same wells.
Tox21 Assay Protocol Summary: PXR-Luc HepG2 cells were dispensed at 2,000 per well in 5uL of assay medium containing 5% charcoal-stripped FBS into white solid bottom 1536-well plates (Corning Life Sciences, Corning, NY) using a Multidrop Combi (Thermo Scientific, Waltham, MA) dispenser. The assay plates were incubated at 37 C and 5% CO2 for 5hr, and then 23nL of compounds dissolved in DMSO and positive control were transferred using a Pintool station (Wako, San Diego, CA). The assay plates were incubated at 37C and 5% CO2 for 24hr. For cytotoxicity read, after 23hr incubation at 37C, 1uL CellTiter-Fluor reagent (Promega Corporation, Madison, WI) was added to each well of the assay plates using Flying Reagent Dispenser (FRD, Aurora Discovery, San Diego, CA). After 1hr incubation at 37C and 5% CO2, the fluorescence signal was quantified using a ViewLux plate reader (PerkinElmer, Shelton, CT).
On the % scale 0 is the no-effect control and ±100 the full control effect; potency means the concentration at half of the fitted maximal effect.

Row | SMILES | activity change, negative = cytotoxicity | Potency
1 | OC[C@H]1O[C@@H](OCCc2ccc(O)cc2)[C@H](O)[C@@H](O)[C@@H]1O | 6.4% [at 42.5 µM] (inactive) | 
2 | CCCCCCCC/C=C\CCCCCCCC(=O)OCC | 0.477% (inactive) | 
3 | CC(C)(CO)[N+](=O)[O-] | 1.45% (inactive) | 
4 | C=CC(=O)OCCOCCOCCOCCOC(=O)C=C |  | 54 µM (active)
5 | CCCCCCCCCCCC(=O)OC[C@@H](O)[C@H]1OC[C@H](OCCO)[C@H]1OCCO | 1.6% (inactive) | 
6 | CCNc1cc(O)ccc1C | -23.8% (inactive) | 
7 | O=C(O)c1ccc(-n2nc(-c3ccccc3O)nc2-c2ccccc2O)cc1 | -20.3% [at 42.5 µM] (inactive) | 
8 | C=C(C)C(=O)OCCOCC | 0.391% (inactive) | 
9 | C[C@@H](c1ncncc1F)C(O)(Cn1cncn1)c1ccc(F)cc1F (stereo not given in full) | 10.1% [at 42.5 µM] (inactive) | 
10 | CC1=CCCC(C)(C)C12CCC(C)O2 (stereo not given) | 9.38% (inactive) | 
11 | Cc1ccccc1S(=O)(=O)O | 5% (inactive) | 
12 | COc1cccc(N(C)C(=S)Oc2ccc3c(c2)CCCC3)n1 | 12.5% [at 42.5 µM] (inactive) | 
13 | COc1ccc(C(=O)c2ccc(OC)cc2O)c(O)c1 | -3.09% (inactive) | 
14 | COC(C)(C)CCO | 2.15% (inactive) | 
15 | CC1CCC(=O)C1=O (stereo not given) | -1.01% (inactive) | 
16 | CC1OC(=O)C(C)OC1=O (stereo not given) | -1.72% (inactive) | 
17 | C[N+]1(C)CCC(OC(=O)C(O)(c2ccccc2)C2CCCC2)C1 (stereo not given) | 2.88% [at 42.5 µM] (inactive) | 
18 | CCC(CC)Nc1ccc(C)c(C)c1 | -4.73% (inactive) | 
19 | CCC(=O)O[C@]1(C(=O)CCl)[C@@H](C)C[C@H]2[C@@H]3CCC4=CC(=O)C=C[C@]4(C)[C@@]3(F)[C@@H](O)C[C@@]21C | -6.88% [at 42.5 µM] (inactive) | 
20 | CCCCCCCCCCCc1ccccc1 | 2.66% (inactive) | 

Row | SMILES | activity change, negative = cytotoxicity | Potency
21 | COC(=O)c1ccc(I)cc1S(=O)(=O)NC(=O)Nc1nc(C)nc(OC)n1 | 4.59% (inactive) | 
22 | COc1ccc(S(=O)(=O)N2C(=O)[C@@](c3ccccc3OC)(N3C[C@H](O)C[C@H]3C(=O)N(C)C)c3cc(Cl)ccc32)c(OC)c1 |  | 54.5 µM (active)
23 | C[N+]1(CC2COC(c3ccccc3)(C3CCCCC3)O2)CCCCC1 (stereo not given) | -3.13% [at 42.5 µM] (inactive) | 
24 | O=C1c2ccccc2S(=O)(=O)N1CCCCN1CCN(c2ncccn2)CC1 | 5.73% [at 42.5 µM] (inactive) | 
25 | Nc1ccc(S(=O)(=O)Nc2ccccc2)cc1 | -5.28% [at 42.5 µM] (inactive) | 
26 | OCCN1CCN(CCCN2c3ccccc3C=Cc3ccccc32)CC1 |  | 23.7 µM (active)
27 | C=C(C)C(=O)OCCO | 10.6% (inactive) | 
28 | CC(C)=CCC/C(C)=C/CC/C(C)=C/CO | -1.65% (inactive) | 
29 | O=CC1CC=CCC1 (stereo not given) | -1.39% (inactive) | 
30 | CCCCC(CC)CN1C(=O)C2C3C=CC(C3)C2C1=O (stereo not given) | -1% (inactive) | 
31 | CCCCCCc1ccc(-c2ccc(C#N)cc2)cc1 | -2.69% (inactive) | 
32 | Nc1cccc([N+](=O)[O-])c1 | 0.111% (inactive) | 
33 | CC(C)(C)OCC1CO1 (stereo not given) | -2.17% (inactive) | 
34 | CCO[C@H](Cc1ccc(OCCc2ccc(OS(C)(=O)=O)cc2)cc1)C(=O)O | -2.69% [at 42.5 µM] (inactive) | 
35 | COc1ccc(-c2nc3ccc(C4=NNC(=O)CC4C)cc3[nH]2)cc1 (stereo not given) | -21.3% [at 42.5 µM] (inactive) | 
36 | C=CC(=O)OCCOCCOC(=O)C=C |  | 54.7 µM (active)
37 | CC/C=C\CCOC(=O)CC | 0.408% (inactive) | 
38 | CNC(=O)CN(CCN(CCN(CC(=O)[O-])CC(=O)NC)CC(=O)[O-])CC(=O)[O-].O.[Gd+3] | -1.83% [at 42.5 µM] (inactive) | 
39 | c1ccc(CNCCNCc2ccccc2)cc1 | -12.2% [at 42.5 µM] (inactive) | 
40 | CCCCCC[C@@H](O)C/C=C\CCCCCCCC(=O)OC | -1.23% (inactive) | 

Reference: PubChem BioAssay (Tox21)
